Test [1] is described as follows: ATG_PBREM_CIS: Attagene CIS-FACTORIAL HepG2 Assay for human Phenobarbital-responsive Enhancer Module (PBREM) (AID 2282955). The conditions noted are these: HepG2 PBREM cis-reporter, Attagene multiplexed transcription; actives raise or lower the signal. Put shortly:
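Readout: reporter mRNA, fluorescent RT-PCR fragments separated by capillary electrophoresis. System: HepG2 transiently transfected with cis-regulated reporter units. Exposure: 24 h. Analysis: bidirectional, DMSO baseline.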

The target of test [2] is Paired box protein Pax-6 (Homo sapiens) (UniProt P26367). Description: ATG_Pax6_CIS: Attagene CIS-FACTORIAL HepG2 Assay for human Paired Box 6 (PAX6) (AID 2282956). Conditions: HepG2 CIS-FACTORIAL PAX6 reporter transcription, RNA readout; actives raise or lower the signal. An outline of the steps:
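Multiplexed cis-reporter HepG2 system; 24 h treatment; reporter mRNA read by RT-PCR/CE fluorescence; bidirectional fit vs DMSO.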

Test [3] can be described thus: ATG_PXRE_CIS: Attagene CIS-FACTORIAL HepG2 Assay for human Pregnane X Receptor Element (PXRE) (AID 2282957). The conditions noted are these: HepG2 Attagene CIS-FACTORIAL PXRE reporter, mRNA; actives raise or lower the signal. An outline of the steps: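 Transfect HepG2 with MRTUs (cis promoter elements); dose chemical, incubate 24 h; isolate RNA, RT with oligo(dT), PCR, 6-FAM label, HpaI cut, CE. Gain/loss fit vs DMSO.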

The nature of test [4]: ATG_PPRE_CIS: Attagene CIS-FACTORIAL HepG2 Assay for human Peroxisome Proliferator-activated Response Element (PPRE) (AID 2282958). The conditions noted are these: HepG2 PPRE cis-element reporter, Attagene transcription factor profiling; actives raise or lower the signal. An outline of the steps:
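After human HepG2 hepatoma cells were transiently transfected with cis-promoter reporter constructs, they were exposed to test chemicals for 24 hours. Reporter RNA was then reverse-transcribed, PCR-amplified, FAM-labeled, HpaI-digested and quantified by capillary electrophoresis.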

Test [5] in a line: ATG_RORE_CIS: Attagene CIS-FACTORIAL HepG2 Assay for human RAR-related Orphan Receptor Element (RORE) (AID 2282959). The conditions noted are these: HepG2 Attagene cis-factorial RORE reporter, mRNA; actives raise or lower the signal. Put shortly: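 Measured here: transcript induction of a cis-regulated reporter in HepG2 cells transiently transfected via FuGene 6. After 24 h, RNA was processed by RT-PCR and fluorescent capillary electrophoresis; DMSO defined baseline activity.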

Test [6] can be described thus: ATG_Sox_CIS: Attagene CIS-FACTORIAL HepG2 Assay for human SRY-box transcription factor (SOX) (AID 2282960). Conditions: HepG2 Attagene cis-factorial SOX reporter, mRNA; actives raise or lower the signal. An outline of the steps:
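Using transiently transfected HepG2 cells, reporter transcription driven by cis elements was assessed 24 h after dosing. Signal was fluorescence of capillary-separated RT-PCR products, with DMSO defining baseline activity.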

For test [7], the target named is Transcription factor Sp1 (Homo sapiens) (UniProt P08047). Description: ATG_Sp1_CIS: Attagene CIS-FACTORIAL HepG2 Assay for human Specificity Protein 1 (Sp1) (AID 2282961). The conditions noted are these: HepG2 Sp1 cis-reporter transcription, actives raise or lower the signal. Put shortly: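 After transient transfection of HepG2 cells with cis-promoter reporter units and 24 h chemical treatment, reporter transcripts were quantified by RT-PCR and capillary electrophoresis fluorescence. Gain- and loss-of-signal fitted against DMSO.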

Test [8] is described as follows: ATG_SREBP_CIS: Attagene CIS-FACTORIAL HepG2 Assay for human Sterol Regulatory Element Binding (SREBP) (AID 2282962). The conditions noted are these: HepG2 Attagene cis-factorial SREBP reporter, mRNA; actives raise or lower the signal. An outline of the steps:
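mRNA induction of transfected cis-promoter reporters in HepG2 cells, 24 h post-dose. Detection: RT-PCR with 6-FAM-labelled products, HpaI digest, capillary electrophoresis. DMSO served as negative control and baseline.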

The target in test [9] is Signal transducer and activator of transcription 3 (Homo sapiens) (UniProt P40763). Description: ATG_STAT3_CIS: Attagene CIS-FACTORIAL HepG2 Assay for human Signal Transducer and Activator of Transcription 3 (STAT3) (AID 2282963). Conditions: HepG2, Attagene cis-factorial STAT3 reporter transcription; actives raise or lower the signal. An outline of the steps: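 Endogenous STAT3-responsive cis-element activity was read in transiently transfected HepG2 cells after 24 h treatment. Reporter transcripts were quantified via RT-PCR and capillary electrophoresis, with DMSO as negative control and bidirectional curve fitting.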

Test [10] is described as follows: ATG_TA_CIS: Attagene CIS-FACTORIAL HepG2 Assay for human TA Basal Promoter (AID 2282964). The conditions noted are these: HepG2 Attagene CIS-factorial TA basal promoter reporter; actives raise or lower the signal. An outline of the steps:
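Steps: transfect HepG2 with MRTUs; dose 24 h; isolate RNA, DNase-treat, reverse-transcribe; PCR and FAM-label reporter cDNA; digest with HpaI 2h at 37 C; run capillary electrophoresis. Activity fitted both directions against DMSO.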

Test [11] can be described thus: ATG_TCF_b_cat_CIS: Attagene CIS-FACTORIAL HepG2 Assay for human T-Cell-Factor with beta-catenin (TCF/b-cat) (AID 2282965). The conditions noted are these: HepG2 TCF/beta-catenin cis-reporter transcription, actives raise or lower the signal. An outline of the steps:
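Endogenous TCF/LEF activity read as reporter transcript level via RT-PCR and capillary electrophoresis fluorescence in transfected HepG2, 24 h exposure; gain or loss of signal fitted against DMSO controls.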

A short description of test [12]: ATG_TAL_CIS: Attagene CIS-FACTORIAL HepG2 Assay for human TAL Basal Promoter (AID 2282966).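 Further: background control endpoint measuring basal TAL promoter reporter mRNA not a specific factor.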 The conditions noted are these: HepG2 Attagene cis-factorial TAL promoter reporter; actives raise or lower the signal. An outline of the steps:
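Fluorescence of labelled reporter cDNA fragments, resolved by capillary electrophoresis, gave the readout. Human HepG2 liver cells carried transiently transfected cis-element reporter units and were treated for 24 hours; activity was fitted bidirectionally against DMSO.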

The nature of test [13]: ATG_TGFb_CIS: Attagene CIS-FACTORIAL HepG2 Assay for human Transforming Growth Factor (TGF) (AID 2282967). The conditions noted are these: HepG2 Attagene CIS TGFb reporter, mRNA transcription; actives raise or lower the signal. Put shortly: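 Cells were dosed for 24 hours, after which total RNA was reverse-transcribed and reporter sequences amplified, labeled and sized by capillary electrophoresis. Activity was fitted in both directions against DMSO.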

Test [14] is described as follows: ATG_VDRE_CIS: Attagene CIS-FACTORIAL HepG2 Assay for human Vitamin D Receptor Element (VDRE) (AID 2282968). Conditions: HepG2 VDRE cis-reporter transcription, actives raise or lower the signal. Put shortly: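 Reporter mRNA induction, quantified by capillary electrophoresis of fluorescently labelled RT-PCR products, was read 24 h after dosing HepG2 cells carrying transiently transfected cis-regulated reporter units; gain or loss relative to DMSO.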

Test [15] has as its target Estrogen receptor (Homo sapiens) (UniProt P03372). Description: ATG_ERa_TRANS: Attagene TRANS-FACTORIAL HepG2 Assay for human Estrogen Receptor alpha (ERa) (AID 2282970; active means hit-call score of the fitted dose curve at least 0.9, where 1 is the maximum). The conditions noted are these: HepG2 Attagene TRANS ERa GAL4 reporter, mRNA. Put shortly:
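Human liver HepG2, transient transfection of multiple GAL4-UAS reporter units; TRANS format (exogenous NR-Gal4 chimera). 24 h dosing. Readout: reporter mRNA, RT-PCR, 6-FAM primer extension, HpaI digest, capillary electrophoresis. Positive direction vs DMSO.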

Test [16] has as its target Steroid hormone receptor ERR1 (Homo sapiens) (UniProt P11474). Description: ATG_ERRa_TRANS: Attagene TRANS-FACTORIAL HepG2 Assay for human Estrogen-Related Receptor alpha (ERRa) (AID 2282971; active means hit-call score of the fitted dose curve at least 0.9, where 1 is the maximum). Conditions: HepG2 Attagene TRANS reporter, ERRa transactivation. Put shortly: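 Reporter transcript induction was quantified by RT-PCR and capillary electrophoresis of FAM-labelled, HpaI-cut products after 24 h treatment of HepG2 cells carrying transiently transfected GAL4-UAS reporter units and an exogenous ERRa-Gal4 fusion; activity scored as increase over DMSO.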

Test [17] deals with X-box-binding protein 1 (Homo sapiens) (UniProt P17861). Description: ATG_Xbp1_CIS: Attagene CIS-FACTORIAL HepG2 Assay for human X-box Binding Protein 1 (XBP1) (AID 2282972). The conditions noted are these: HepG2 XBP1 cis-element reporter, Attagene multiplex; actives raise or lower the signal. Put shortly: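 Fluorescence-labelled cDNA fragments from reporter transcripts, separated by capillary electrophoresis, give the signal. Source: HepG2 cells transfected with promoter-driven reporter units, harvested 24 h post-dose. DMSO served as reference for bidirectional curve fitting.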

A short description of test [18]: ATG_M_19_TRANS: Attagene TRANS-FACTORIAL HepG2 Assay for M19 Transcription Factor (Internal Marker) (AID 2282974; active means hit-call score of the fitted dose curve at least 0.9, where 1 is the maximum). Conditions: HepG2 Attagene TRANS-FACTORIAL M19 internal marker reporter. An outline of the steps:
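Gain-of-signal in reporter mRNA, relative to DMSO, was scored from capillary electrophoresis fluorescence. HepG2 cells carried transiently transfected multiple reporter transcription units and were incubated with test chemicals for 24 h.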

Test [19] is described as follows: ATG_GAL4_TRANS: Attagene TRANS-FACTORIAL HepG2 Assay for GAL4 (Internal Marker) (AID 2282976; active means hit-call score of the fitted dose curve at least 0.9, where 1 is the maximum). The conditions noted are these: HepG2 Attagene TRANS GAL4 internal marker reporter. An outline of the steps:
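First, HepG2 cells were transfected with reporter units under GAL4-UAS control. Next, they were treated with chemical for 24 h. Finally, RNA was reverse-transcribed, PCR-amplified, FAM-labelled and resolved by capillary electrophoresis, with induction scored against DMSO.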

Results filed as inconclusive are left out. Active and inactive are the calls of the source. How the source made its calls, unless noted: active means hit-call score of the fitted dose curve at least 0.9, where 1 is the maximum; inactive means score below 0.9.

Chain of X-box-binding protein 1 (Homo sapiens) (P17861 whole entry, looked up, the tested form may be a part): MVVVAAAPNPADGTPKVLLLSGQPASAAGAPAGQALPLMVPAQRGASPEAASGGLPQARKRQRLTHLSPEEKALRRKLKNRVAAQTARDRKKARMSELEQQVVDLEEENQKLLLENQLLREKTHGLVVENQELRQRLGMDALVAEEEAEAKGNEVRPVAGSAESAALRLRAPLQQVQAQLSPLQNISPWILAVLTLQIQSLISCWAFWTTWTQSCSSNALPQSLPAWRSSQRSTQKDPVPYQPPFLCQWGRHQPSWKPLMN
Chain of Signal transducer and activator of transcription 3 (Homo sapiens) (P40763 whole entry, looked up): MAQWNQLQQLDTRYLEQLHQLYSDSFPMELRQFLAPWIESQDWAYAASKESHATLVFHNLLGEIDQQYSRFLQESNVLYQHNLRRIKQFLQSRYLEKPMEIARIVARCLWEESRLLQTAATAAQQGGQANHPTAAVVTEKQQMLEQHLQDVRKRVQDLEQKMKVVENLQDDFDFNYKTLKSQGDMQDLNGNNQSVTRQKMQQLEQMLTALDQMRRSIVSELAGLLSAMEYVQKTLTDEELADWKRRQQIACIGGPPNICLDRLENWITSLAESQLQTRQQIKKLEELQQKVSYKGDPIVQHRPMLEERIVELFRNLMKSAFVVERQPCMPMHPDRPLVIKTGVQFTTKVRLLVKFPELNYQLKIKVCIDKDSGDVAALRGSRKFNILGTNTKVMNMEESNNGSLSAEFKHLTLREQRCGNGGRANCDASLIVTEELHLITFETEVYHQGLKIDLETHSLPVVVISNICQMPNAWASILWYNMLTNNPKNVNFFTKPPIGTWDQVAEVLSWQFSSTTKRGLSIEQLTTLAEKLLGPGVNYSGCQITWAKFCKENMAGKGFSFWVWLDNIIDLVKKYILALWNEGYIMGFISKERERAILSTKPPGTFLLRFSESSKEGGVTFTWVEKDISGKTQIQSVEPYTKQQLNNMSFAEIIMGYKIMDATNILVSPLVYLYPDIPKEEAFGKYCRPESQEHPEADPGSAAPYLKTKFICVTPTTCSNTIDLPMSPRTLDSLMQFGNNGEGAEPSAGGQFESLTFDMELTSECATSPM
Chain of Transcription factor Sp1 (Homo sapiens) (P08047 whole entry, looked up): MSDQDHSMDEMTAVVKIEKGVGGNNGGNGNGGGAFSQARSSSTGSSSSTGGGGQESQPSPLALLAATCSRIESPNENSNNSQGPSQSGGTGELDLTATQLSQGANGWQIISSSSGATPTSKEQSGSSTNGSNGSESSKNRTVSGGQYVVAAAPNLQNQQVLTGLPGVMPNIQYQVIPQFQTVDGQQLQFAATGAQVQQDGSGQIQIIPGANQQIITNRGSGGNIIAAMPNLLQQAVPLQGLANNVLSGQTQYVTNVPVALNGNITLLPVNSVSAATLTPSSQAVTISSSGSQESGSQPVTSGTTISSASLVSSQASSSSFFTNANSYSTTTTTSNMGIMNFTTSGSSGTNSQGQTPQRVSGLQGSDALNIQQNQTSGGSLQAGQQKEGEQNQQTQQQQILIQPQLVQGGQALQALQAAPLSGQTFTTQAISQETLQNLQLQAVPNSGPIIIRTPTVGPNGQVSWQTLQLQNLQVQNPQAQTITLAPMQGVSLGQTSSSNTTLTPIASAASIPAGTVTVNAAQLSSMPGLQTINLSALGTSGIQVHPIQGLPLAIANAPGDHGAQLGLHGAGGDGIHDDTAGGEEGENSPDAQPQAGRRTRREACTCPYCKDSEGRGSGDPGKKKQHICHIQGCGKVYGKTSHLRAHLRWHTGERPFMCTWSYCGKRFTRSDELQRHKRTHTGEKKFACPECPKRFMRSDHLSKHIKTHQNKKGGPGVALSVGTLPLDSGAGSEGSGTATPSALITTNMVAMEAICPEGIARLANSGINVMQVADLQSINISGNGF
Chain of Steroid hormone receptor ERR1 (Homo sapiens) (P11474 whole entry, looked up, the tested form may be a part): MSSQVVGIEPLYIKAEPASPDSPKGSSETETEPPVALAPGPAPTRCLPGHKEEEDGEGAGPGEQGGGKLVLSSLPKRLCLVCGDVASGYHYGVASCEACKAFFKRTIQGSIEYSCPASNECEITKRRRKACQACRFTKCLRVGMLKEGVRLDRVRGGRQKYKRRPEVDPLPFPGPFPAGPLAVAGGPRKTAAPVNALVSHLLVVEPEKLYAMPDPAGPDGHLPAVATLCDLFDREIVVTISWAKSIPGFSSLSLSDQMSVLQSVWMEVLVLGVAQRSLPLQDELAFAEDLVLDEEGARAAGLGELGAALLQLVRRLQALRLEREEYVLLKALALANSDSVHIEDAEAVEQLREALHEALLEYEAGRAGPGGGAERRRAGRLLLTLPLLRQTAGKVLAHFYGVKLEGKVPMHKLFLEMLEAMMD
Chain of Estrogen receptor (Homo sapiens) (P03372 whole entry, looked up, the tested form may be a part): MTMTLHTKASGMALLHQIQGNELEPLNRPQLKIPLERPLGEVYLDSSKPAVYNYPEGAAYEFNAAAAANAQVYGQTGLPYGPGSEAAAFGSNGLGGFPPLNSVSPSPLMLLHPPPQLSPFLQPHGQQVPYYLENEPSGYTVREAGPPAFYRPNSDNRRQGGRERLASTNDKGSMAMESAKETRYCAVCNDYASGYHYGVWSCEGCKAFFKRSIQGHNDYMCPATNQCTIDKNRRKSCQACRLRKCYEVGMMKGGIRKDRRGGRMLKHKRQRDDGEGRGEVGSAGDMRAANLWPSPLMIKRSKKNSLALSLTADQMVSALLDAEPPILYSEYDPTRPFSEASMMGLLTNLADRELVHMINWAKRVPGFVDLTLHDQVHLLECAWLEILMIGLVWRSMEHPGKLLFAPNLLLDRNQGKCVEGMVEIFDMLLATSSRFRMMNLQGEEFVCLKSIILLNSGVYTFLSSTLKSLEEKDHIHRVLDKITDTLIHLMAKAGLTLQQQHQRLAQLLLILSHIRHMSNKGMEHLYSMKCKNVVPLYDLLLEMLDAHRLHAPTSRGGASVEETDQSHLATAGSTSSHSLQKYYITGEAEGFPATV
Chain of Paired box protein Pax-6 (Homo sapiens) (P26367 whole entry, looked up): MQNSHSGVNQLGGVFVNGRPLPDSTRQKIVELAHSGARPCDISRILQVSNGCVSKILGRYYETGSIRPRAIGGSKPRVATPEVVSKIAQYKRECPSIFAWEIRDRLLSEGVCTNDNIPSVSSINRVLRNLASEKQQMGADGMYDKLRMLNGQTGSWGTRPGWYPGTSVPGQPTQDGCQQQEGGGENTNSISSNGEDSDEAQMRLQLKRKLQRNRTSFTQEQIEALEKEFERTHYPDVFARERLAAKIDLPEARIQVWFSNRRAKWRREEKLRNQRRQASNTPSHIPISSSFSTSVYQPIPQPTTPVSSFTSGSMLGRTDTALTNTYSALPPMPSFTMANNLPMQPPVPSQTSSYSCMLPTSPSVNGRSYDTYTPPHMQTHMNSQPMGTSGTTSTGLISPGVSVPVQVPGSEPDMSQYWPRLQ

Regarding `O=S(=O)(Cl)C(F)(F)C(F)(F)C(F)(F)C(F)(F)C(F)(F)C(F)(F)C(F)(F)C(F)(F)F`, the outcome in test [1], in test [2], in [5], in [6], in test [7] and in [8] was inactive. Besides, the call in test [9], in test [10], in test [11], in test [12], in test [13] and in test [14] was inactive. The compound was classed as inactive in test [16], in test [17] and in test [18]. In addition, the concentration at half-maximal activity (AC50) is 28.3 µM (active) in [3], 36.6 µM (active) in test [4] and 20.7 µM (active) in test [15].

In the case of `OCC(O)CC(F)(F)C(F)(F)C(F)(F)C(F)(F)F` (configuration not stated), the result in test [1], in test [2], in test [3], in test [4], in [5] and in test [6] was inactive. Moreover, the compound was classed as inactive in [7], in [8], in test [9], in test [10], in test [11] and in test [12]. Also, the compound was called inactive in test [13], in [14], in test [16] and in test [17]. The AC50 in [15] is 70.8 µM (active).

With `CSc1ccc(O)cc1C`, the outcome in test [1], in test [2], in test [4], in test [5], in test [6] and in [7] was inactive. The result in test [8], in test [9], in test [10], in test [11], in [12] and in test [13] was inactive. Also, the call in test [14], in test [16], in test [17], in test [18] and in test [19] was inactive. Also, the results for the AC50 in test [3] and in [15] were 44.3 µM (active) and 11.3 µM (active), respectively.

On to `O=C1C=CC(=O)N1c1ccccc1`, for which the outcome in test [1], in test [2], in [3], in test [4], in [5] and in test [6] was inactive. For the same compound, the outcome in test [7], in test [8], in [9], in test [10], in test [11] and in test [12] was inactive. Besides, the result in test [13], in [15], in [16], in test [17], in test [18] and in [19] was inactive.

These data come from PubChem BioAssay (EPA / NIEHS).
